According to PubChem BioAssay AID651956 (Broad Institute, 2012):
Potency and affinity values are given separately. Results filed as inconclusive are left out. Unmarked numbers belong to inactive results.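 The calls were made as follows: active = in every test run, a fitted half-maximal concentration for signal decrease at or below twice the highest tested concentration; inconclusive = runs disagree, flat 30 to 70% decrease, or poor fit; inactive = the rest.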

Assay: miR-122 activators in hepatoma reporter cells, dose response, cell-based, Huh7 psiCHECK-miR122, Renilla luciferase, cherry-picked (AID 651956);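 also: Renilla luciferase from a miR-122 sensor reporter so lower signal means miR-122 activation; 0% = median neutral control wells and -100% = median positive control wells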
Settings: 48 h; series mostly up to 35 µM; activity change, negative = signal decrease: at the top concentration

Row | Compound | activity change, negative = signal decrease
1 | COc1ccc(NC(=O)COC(=O)CCCc2c[nH]c3ccccc23)cc1 | -11.8%
2 | O=C(c1ccco1)N1CCN(C2CC(=O)N(c3ccccc3)C2=O)CC1 (centres undefined) | 43.9%
3 | CCC(=O)Nc1ccc2c(c1)C(=O)N(C)[C@@H]1CC[C@H](CC(=O)Nc3cccc(OC)c3)O[C@@H]1CO2 | -15.5%
4 | CN1C(=O)c2cc(NS(=O)(=O)c3cccc(F)c3)ccc2OC[C@H]2O[C@@H](CC(=O)NCCN3CCCCC3)CC[C@H]21 | -27.6% [at 30 µM]
5 | CC(C)C(=O)Nc1ccc2c(c1)C(=O)N(C)[C@H]1CC[C@@H](CC(=O)NCc3ccccc3F)O[C@H]1CO2 | 64.2%
6 | CN1C(=O)c2cc(NC(=O)c3ccc4c(c3)OCO4)ccc2OC[C@H]2O[C@@H](CC(=O)O)CC[C@@H]21 | -34%
7 | CC(C)C(=O)Nc1ccc2c(c1)C(=O)N(C)[C@@H]1CC[C@H](CC(=O)N[C@H](C)c3ccccc3)O[C@@H]1CO2 | 72.5%
8 | CCNC(=O)C[C@@H]1CC[C@@H]2[C@@H](COc3ccc(NC(=O)c4ccccc4)cc3C(=O)N2C)O1 | 57.6%
9 | Clc1ccc(CSc2nnc(-c3ccncc3)o2)c(Cl)c1 | 62.1%
10 | CN1C(=O)c2cc(NC(=O)C3CC3)ccc2OC[C@@H]2O[C@H](CC(=O)NCCN3CCCC3)CC[C@H]21 | 89.1%
11 | COc1cccc(C(=O)Nc2ccc3c(c2)C(=O)N(C)[C@H]2CC[C@H](CC(=O)NCc4ccc(F)cc4)O[C@@H]2CO3)c1 | 60.8%
12 | Cc1ccc(-n2c(Cc3ccccc3)n[nH]c2=S)cc1 | 52.8%
13 | N#Cc1ccc(NC(=O)Nc2ccc(Oc3ccc(NC(=O)Nc4ccc(C#N)cc4)cc3)cc2)cc1 | -58.5%
14 | COc1cc(N)c(Cl)cc1NC(=O)c1ccccc1 | -28%
15 | CN(C(=O)C12CC3CC(CC(C3)C1)C2)C1CCS(=O)(=O)C1 (centres undefined) | 24.3%
16 | CC(C)NC(=O)N1[C@H](CO)[C@@H](c2ccccc2)[C@@H]1CN(C)C(=O)c1cccnc1 | -24.5%
17 | O=C(Nc1ncc(Cc2cccc(C(F)(F)F)c2)s1)c1ccc(-c2cccc([N+](=O)[O-])c2)o1 | -14.5%
18 | COc1cccc(CNC(=O)C[C@@H]2CC[C@@H]3[C@@H](COc4ccc(NC(C)=O)cc4C(=O)N3C)O2)c1 | 11.7%
19 | CC(C)NC(=O)N1C[C@@H]2[C@H](c3ccccc31)[C@@H](CO)N2C(=O)c1cccnc1 | -18.4%
20 | C[C@@H]1CN([C@@H](C)CO)C(=O)c2cc(NC(=O)Nc3ccc(C(F)(F)F)cc3)ccc2O[C@@H]1CN(C)CC1CCCCC1 | -104%

Row | Compound | activity change, negative = signal decrease
21 | CN[C@H]1C[C@H]2c3[nH]c4ccc(-c5ccc(OC)cc5)cc4c3CCN2C(=O)[C@H]1[C@H](C)O | -96.4%
22 | Fc1ccc(CN2CCN(c3ncnc4scc(-c5ccc(F)cc5)c34)CC2)cc1 | 62.3%
23 | C[C@@H]1CN([C@@H](C)CO)S(=O)(=O)c2ccc(C3=CCCC3)cc2O[C@@H]1CN(C)C(=O)c1ccc(F)cc1 | -64.2%
24 | COC(=O)C[C@@H]1CC[C@H]2[C@@H](COc3ccc(NC(=O)Nc4ccccc4C)cc3C(=O)N2C)O1 | 13.5%
25 | CCC(=O)NC[C@H]1[C@H](c2ccc(C3=CCCC3)cc2)[C@H](CO)N1C(C)=O | -24.8%
26 | Cc1ccc(S(=O)(=O)NCCCNS(C)(=O)=O)cc1 | -0.902%
27 | COCC(=O)NC[C@@H]1[C@H](c2ccc(C3=CCCC3)cc2)[C@@H](CO)N1C(=O)C1CC1 | 100%
28 | C/C=C/c1ccc([C@@H]2[C@@H](CO)N[C@@H]2CN(CC)C(=O)CN2CCOCC2)cc1 | 52.7%
29 | CC(=O)Oc1ccc2c(c1)C(=O)c1ccccc1CO2 | 46.6%
30 | COc1ccc(-c2c(C(C)=O)c(C)nc3sc4c(c23)NC(c2ccccc2)NC4=O)cc1 (centres undefined) | -2.67%
31 | COc1cccc(CNC(=O)C[C@H]2CC[C@@H]3[C@H](COc4ccc(NC(C)=O)cc4C(=O)N3C)O2)c1 | -32.5%
32 | CO[C@@H]1CN(C)C(=O)c2ccc(NC(=O)c3nc4ccccc4s3)cc2OC[C@H](C)N(Cc2cccnc2)C[C@H]1C | -9.21%
33 | CCN(CC)CCNc1nc(-c2ccccc2)nnc1C(F)(F)F | -20.6%
34 | CC(=O)Nc1ccc2c(c1)C(=O)N(C)[C@@H]1CC[C@H](CC(=O)NC3CCCCC3)O[C@H]1CO2 | 85.8%
35 | O=C(COC(=O)c1ccccc1)Nc1cc(Cl)ccc1Oc1ccccc1 | -24.7%
36 | COC(=O)C[C@H]1CC[C@@H]2[C@@H](COc3ccc(NC(=O)c4ccc(F)c(F)c4)cc3C(=O)N2C)O1 | -37.6%
37 | COCC(=O)N(C[C@@H]1N[C@H](CO)[C@H]1c1ccc(-c2cccnc2)cc1)C(C)C | 80%
38 | C/C=C/c1ccc([C@@H]2[C@@H](CO)N(S(C)(=O)=O)[C@H]2CN(C)C(=O)CC)cc1 | -44.8%
39 | C/C=C/c1ccc([C@H]2[C@@H](CO)N[C@@H]2CN(C(=O)c2ccccc2F)C(C)C)cc1 | 179%
